# Assay outcomes from PubChem BioAssay.
# An excerpt weighted towards active compounds, which were near 2.7% of everything screened.
# TCR CD3 inh – human TCR-CD3 binding inhibition; TAMRA-labeled TCR probe fluorescence, biochemical; inhibition, % at 9.4 µM; 360,000 tested, 0.37% active; AID 651800; in the data active = inhibition above about 19%;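 also: recombinant mutant TCR 2C K166C tagged with TAMRA read by polarization; 0% = receptor in buffer alone and 100% = receptor with positive control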
# pPAFAH inh – pPAFAH (human) enzyme inhibition | Q13093 | recombinant pPAFAH, FP-rhodamine probe fluorescence polarization | inhibition, % at 3.39 µM | 330,000 tested, 1.5% active | AID 463082;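 active = inhibition above the mean inhibition across the screen plus 3 SD, cut at about 25% in these data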;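 also: inhibitors block binding of the rhodamine activity-based probe so polarization drops; 0% = enzyme with DMSO and 100% = wells lacking pPAFAH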
# PAFAH1B3 FP inh – PAFAH1B3 (human) inhibition; Q15102; recombinant PAFAH1B3, FP-rhodamine probe, fluorescence polarization; inhibition, % at 3.39 µM; 340,000 tested, 0.28% active;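 active = inhibition above the screen-wide average of all tested compounds plus 3 SD, cut at about 25% in these data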;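 also: 0% = enzyme with DMSO only and 100% = wells lacking PAFAH1B3 protein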
# Target sequence (Q15102 whole entry, looked up): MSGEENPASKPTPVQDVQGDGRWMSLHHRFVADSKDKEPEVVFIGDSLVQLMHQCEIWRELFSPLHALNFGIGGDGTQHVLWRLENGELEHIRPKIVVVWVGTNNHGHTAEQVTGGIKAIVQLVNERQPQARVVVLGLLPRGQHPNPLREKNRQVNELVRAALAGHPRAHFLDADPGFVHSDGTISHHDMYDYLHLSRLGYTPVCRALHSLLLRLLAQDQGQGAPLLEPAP
# PAFAH1B2 FP inh – PAFAH1B2 (human) inhibition. 340,000 tested, 1.2% active. inhibition, % at 3.39 µM. recombinant PAFAH1B2, FP-rhodamine activity probe, fluorescence polarization;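 active = inhibition above the mean of all tested compounds plus 3 SD, cut at about 24% in these data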;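 also: 0% = enzyme with DMSO and 100% = wells lacking PAFAH1B2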
# Target sequence (P68402 whole entry, looked up): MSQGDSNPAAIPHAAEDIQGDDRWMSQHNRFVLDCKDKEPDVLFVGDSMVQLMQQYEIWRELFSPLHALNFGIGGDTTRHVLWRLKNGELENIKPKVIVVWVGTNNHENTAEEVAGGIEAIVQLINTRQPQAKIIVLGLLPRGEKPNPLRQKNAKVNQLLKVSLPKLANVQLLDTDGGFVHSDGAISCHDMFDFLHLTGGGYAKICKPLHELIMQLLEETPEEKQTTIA
# PAFAH2 FP inh – PAFAH2 (human) inhibition; inhibition, % at 3.39 µM; Q99487; AID 492956; 340,000 tested, 0.99% active; recombinant PAFAH2, FP-rhodamine activity probe, fluorescence polarization;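 active = inhibition above the mean over all tested compounds plus 3 SD, cut at about 30% in these data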;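 also: inhibitors block probe labeling of enzyme so polarization drops; 0% = enzyme with DMSO and 100% = wells lacking PAFAH2 protein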
# An asterisk follows results filed as active; nt = no result shown.
SMILES,TCR CD3 inh,pPAFAH inh,PAFAH1B3 FP inh,PAFAH1B2 FP inh,PAFAH2 FP inh
Cc1ccc(N2CCN(/N=C/c3cccnc3)CC2)cc1,-5.2,nt,7.8,6.8,-5.5
CC(C(=O)Nc1ccc(Cl)cc1)N1C(=O)NC2(CCCC2)C1=O (stereo not given),3.8,2.5,5.0,9.7,-0.7
O=C(COC(=O)/C=C/c1ccccc1)Nc1cccnc1Cl,-2.9,-0.7,3.5,6.3,27.5
Cc1ccc(NCC(=O)N/N=C\C(Br)=C\c2ccccc2)cc1,4.9,27.5*,14.2,7.3,-7.6
O=Cc1ccc(C(=O)OCC(=O)NCCC2=CCCCC2)cc1,4.1,7.3,0.9,-2.4,22.9
O=c1[nH]cc(CCc2ccccc2)c(=O)[nH]1,-1.9,nt,nt,nt,nt
O=C(Oc1ccc2c(-c3ccccc3)cc(=O)oc2c1)C1CCCCC1,-1.8,31.5*,2.5,-2.2,-6.3
C[C@@H]1COC(=O)[C@H](Cc2ccc(F)cc2)C/C=C\C[C@@H](CC(=O)NCCO)C(=O)N1,-6.3,0.2,5.9,32.9*,1.4
OC(c1ccc(Cl)cc1)c1nnc(-c2ccccc2)o1 (stereo not given),-4.2,-2.4,0.2,24.5*,3.0
O=C1CC(c2cccc(Br)c2)c2cc3c(cc2N1)CCC3 (stereo not given),0.0,28.0*,4.4,4.6,1.0
CC1CCCN(CCCNC(=O)C2CCN(S(=O)(=O)N3CCC4(CC3)OCCO4)CC2)C1 (stereo not given),-2.8,0.2,-0.7,-2.8,1.2
COc1nc(OCCNC(=O)Nc2ccccc2)nc(N(C)C)n1,-0.9,-6.9,10.4,-0.6,0.4
CCOC(=O)c1ccc(NC(=S)N2CCCC(C(=O)N3CCCC3)C2)cc1 (stereo not given),-6.7,31.9*,-1.4,0.5,1.2
NC(=O)C1CCCN(S(=O)(=O)c2ccc(Br)cc2)C1 (stereo not given),5.6,0.9,3.3,27.8*,14.5
COc1ccc(NC(=O)COC(=O)Cc2ccsc2)c(OC)c1,-1.2,30.1*,9.0,-1.6,6.6
CC1(OC(=O)C2CCCC2)C(=O)C=C2C=C(c3ccsc3)N(Cc3ccco3)C=C2C1=O (stereo not given),nt,31.1*,-3.5,-0.9,-2.4
CC(=O)C1(C)C(=O)N(c2ccc(C)cc2)C(=O)N1c1ccc(C)cc1 (stereo not given),-4.8,nt,8.7,7.2,0.3
Cc1cc(N2CCN(S(C)(=O)=O)C[C@H]2C)ccc1N1CCN(Cc2ccccc2)[C@H](C)C1,10.6,nt,nt,nt,nt
COC(=O)[C@]12C[C@H](CC(=O)NCCc3ccccc3OC)C(=O)N(CCC3=CCCCC3)C1=C[C@H](C(C)(C)C)O[C@@H]2C,6.4,nt,nt,nt,nt
COc1ccc(/C=C(\NC(=O)c2ccccc2)C(=O)NCCN2CCOCC2)cc1,2.1,-3.5,5.3,-7.3,0.2
Nc1ccc2c(c1)C(=O)C(=O)c1ccccc1-2,-3.9,15.2,75.8*,25.1*,62.5*
O=c1cc(SCc2ccc(Cl)cc2Cl)nc[nH]1,5.2,nt,5.6,24.8*,3.2
COc1cc2c(cc1OC)CN(C(=O)C(CCSC)NS(=O)(=O)c1ccc(C)cc1)CC2 (stereo not given),-1.4,-0.4,13.9,1.1,6.7
O=C(NNS(=O)(=O)c1cccc(Cl)c1)c1cc(-c2ccc(F)cc2)nc2ccccc12,0.1,1.9,-5.9,39.9*,-4.3
Cc1[nH]n(C(N)=S)c(=O)c1C(c1ccccc1)C(C#N)C#N (stereo not given),-0.7,-9.6,-3.6,-0.1,2.0
SMILES,TCR CD3 inh,pPAFAH inh,PAFAH1B3 FP inh,PAFAH1B2 FP inh,PAFAH2 FP inh
CN(C)C1=NCCN1CCC1CCCCC1,0.2,0.7,-4.9,0.2,1.1
COc1ccc(C=C2C(=O)OC(C)(C)OC2=O)cc1OC,-8.8,-8.5,0.0,-4.5,4.0
O=c1c(OC2OC(CO)C(O)C(O)C2O)c(-c2ccc(O)c(O)c2)oc2cc(O)cc(O)c12 (stereo not given),15.7,28.5*,46.0*,2.9,-6.9
COc1ccc(Cn2c(C)cc(O)cc2=O)cc1,5.4,nt,nt,nt,nt
COc1cc2[nH]c(C(=O)N3CC(C)OC(C)C3)cc2c(OC)c1OC (stereo not given),-4.2,-0.4,11.1,4.5,-6.9
COc1ccc(NC(=O)COC(=O)c2ccc(O)cc2)c([N+](=O)[O-])c1,4.0,27.9*,6.1,-0.2,49.3*
CSc1nnc(-c2ccco2)c(-c2ccco2)n1,14.2,30.7*,7.0,8.1,21.3
Cc1ccc(SCC(=O)O/N=C(\N)c2cccnc2)cc1,nt,-4.7,4.3,75.4*,-0.1
Cc1[nH]n(-c2ncc(-c3ccccc3)s2)c(=O)c1C(c1ccc(Br)cc1)C(C#N)C#N (stereo not given),3.6,27.4*,11.3,1.7,29.6
O=[N+]([O-])c1ccc(Sc2cccc[n+]2[O-])c2nonc12,4.0,nt,82.7*,56.2*,90.0*
CCCN=C1N(CC)C[C@@H]2[C@@H]3C(=O)N(C)C(=O)[C@@H]3[C@](C)(C(=O)OC)N12,3.3,-10.2,5.4,3.7,-7.0
Cc1cc(C)n(-c2ccc(C(=O)OCC(=O)NCc3ccc(F)cc3)cc2)n1,5.0,28.0*,2.7,5.9,24.7
Cc1cc(=O)oc2c3c(cc(OCC(=O)NCc4ccccc4)c12)OC(C)(C)CC3,14.0,32.9*,14.7,10.1,19.5
COc1ccc(C(=O)N(CCc2ccccc2)Cc2ccccc2)cc1S(=O)(=O)N1CCOCC1,-4.9,26.8*,-0.4,3.8,1.4
CCCC(=O)NC(c1ccco1)c1cc([N+](=O)[O-])c2cccnc2c1O (stereo not given),6.1,29.7*,8.8,1.3,20.6
O=C(COC(=O)Cc1ccsc1)NC1CCCCCC1,10.3,29.7*,4.2,11.3,14.4
NC(=O)C(CC(=O)O)NC(=O)[C@@H]1CCCNc2c(I)cc([N+](=O)[O-])cc2C(=O)N[C@@H](CO)C(=O)N[C@@H](Cc2ccc(O)cc2)C(=O)N1 (stereo not given in full),nt,26.3*,7.3,8.3,-1.5
COc1cc(CNC(=O)CCCC/C=C/C(C)C)ccc1O,6.1,25.4*,4.6,3.1,-2.1
COc1ccc(NC(=O)Cc2ccsc2)c(OC)c1,0.0,6.7,7.8,6.3,-2.1
CN(CC(=O)Nc1ccccc1Cl)C(=O)COC(=O)/C=C/c1cccs1,-5.8,3.0,6.7,0.6,2.9
O=C(NCCc1ccc(Cl)cc1)C1CCC(=O)N1Cc1ccc(F)cc1 (stereo not given),-6.1,-0.7,1.4,27.8*,9.7
[O-][n+]1onc2c1CCc1nnccc1-2,4.6,1.0,7.3,2.8,8.4
O=c1[nH]c2c(s1)C(c1ccco1)C1C3CCC(C3)C1S2 (stereo not given),-4.5,4.1,0.2,57.4*,11.8
CN(Cc1ccccc1)C(=O)COC(=O)COc1ccc(C#N)cc1,5.5,32.6*,3.5,-2.6,1.9
COc1ccc(/C=N\NC(=S)SCN2C(=O)C3CCC(C)(C2=O)C3(C)C)cc1 (stereo not given),3.9,6.7,3.6,1.4,11.9
COCCCN(C(=S)NC(=O)c1ccc(C(C)(C)C)cc1)c1c(N)n(Cc2ccccc2)c(=O)[nH]c1=O,-1.7,7.8,5.1,27.4*,9.1
